Experimental data taken from PubChem BioAssay.
Where “and” joins values, the source holds several entries; their conditions need not be identical. Equal entries are not always repeated. Records with an inconclusive call do not appear. For some assays here: Potency and affinity values are given separately. A structure can be active in one record and inactive in another. Calls of active or inactive are those of the source.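 How the source made its calls, unless noted: active means compounds whose cell count with miR-34 switched on is under 0.7 times the count with it off; inactive means the rest.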

Legend:
[1] = viability loss with induced miR-34 in A549 – imaging, A549 dox-inducible miR-34, nuclei and caspase counts, primary screen (AID 1347080); conditions: A549 miR-34 inducible, Hoechst nuclei count, 48 h
[2] = galactose survival enhancers in mitochondrial complex I cybrids – cell-based, galactose medium, ATP luminescence, primary screen (AID 1645843;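 active means z-score of at least 1.8 in each of two replicates, scored against plate mean and spread of sample wells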;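 further: positive z means more ATP and so rescue of galactose-driven cybrid death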); conditions: complex I mutant cybrid cells, 72 h, stronger effect = higher value
[3] = compounds altering viability of human ES cells (AID 493140; call rule not given here;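 further: cells exposed to compounds for four days before counting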); conditions: human embryonic stem cell survival screen; stronger effect = higher value
[4] = P. berghei load reduction in hepatocytes – cell-based, HepG2, luciferase luminescence, HepG2 viability, primary screen (AID 624349; in the data active means parasite load remaining mostly below about 12%, no sharp cut-off; inactive means mostly above about 10%;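 further: 100% = mean of DMSO negative control wells on the same plate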); conditions: P. berghei liver stage in HepG2, luciferase luminescence, concentration not given here; parasite load remaining: stronger effect = lower value; viability: measured here: HepG2 viability without parasites
[5] = MELAS cybrid and Rieske KO viability enhancers – cell-based, MELAS cybrids, Rieske KO mouse fibroblasts, CellTiter-Glo, primary screen (AID 1508586;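 active means mean z-score across replicates of 1.96 or higher in either the MELAS or the Rieske mutant cell line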;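 further: z relative to plate mean and SD of compound and empty wells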); conditions: low glucose
[6] = molecular target: ATP-dependent translocase ABCB1 (Homo sapiens) (UniProt P08183); assay: P-glycoprotein substrate transport blockade – cell-based (AID 377; in the data active means fluorescence slope change above about 50%); conditions: MDR1-expressing cells, fluorescent substrate accumulation slope; stronger effect = higher value; concentration not given here
ATP-dependent translocase ABCB1 (Homo sapiens), sequence (P08183 whole entry, looked up): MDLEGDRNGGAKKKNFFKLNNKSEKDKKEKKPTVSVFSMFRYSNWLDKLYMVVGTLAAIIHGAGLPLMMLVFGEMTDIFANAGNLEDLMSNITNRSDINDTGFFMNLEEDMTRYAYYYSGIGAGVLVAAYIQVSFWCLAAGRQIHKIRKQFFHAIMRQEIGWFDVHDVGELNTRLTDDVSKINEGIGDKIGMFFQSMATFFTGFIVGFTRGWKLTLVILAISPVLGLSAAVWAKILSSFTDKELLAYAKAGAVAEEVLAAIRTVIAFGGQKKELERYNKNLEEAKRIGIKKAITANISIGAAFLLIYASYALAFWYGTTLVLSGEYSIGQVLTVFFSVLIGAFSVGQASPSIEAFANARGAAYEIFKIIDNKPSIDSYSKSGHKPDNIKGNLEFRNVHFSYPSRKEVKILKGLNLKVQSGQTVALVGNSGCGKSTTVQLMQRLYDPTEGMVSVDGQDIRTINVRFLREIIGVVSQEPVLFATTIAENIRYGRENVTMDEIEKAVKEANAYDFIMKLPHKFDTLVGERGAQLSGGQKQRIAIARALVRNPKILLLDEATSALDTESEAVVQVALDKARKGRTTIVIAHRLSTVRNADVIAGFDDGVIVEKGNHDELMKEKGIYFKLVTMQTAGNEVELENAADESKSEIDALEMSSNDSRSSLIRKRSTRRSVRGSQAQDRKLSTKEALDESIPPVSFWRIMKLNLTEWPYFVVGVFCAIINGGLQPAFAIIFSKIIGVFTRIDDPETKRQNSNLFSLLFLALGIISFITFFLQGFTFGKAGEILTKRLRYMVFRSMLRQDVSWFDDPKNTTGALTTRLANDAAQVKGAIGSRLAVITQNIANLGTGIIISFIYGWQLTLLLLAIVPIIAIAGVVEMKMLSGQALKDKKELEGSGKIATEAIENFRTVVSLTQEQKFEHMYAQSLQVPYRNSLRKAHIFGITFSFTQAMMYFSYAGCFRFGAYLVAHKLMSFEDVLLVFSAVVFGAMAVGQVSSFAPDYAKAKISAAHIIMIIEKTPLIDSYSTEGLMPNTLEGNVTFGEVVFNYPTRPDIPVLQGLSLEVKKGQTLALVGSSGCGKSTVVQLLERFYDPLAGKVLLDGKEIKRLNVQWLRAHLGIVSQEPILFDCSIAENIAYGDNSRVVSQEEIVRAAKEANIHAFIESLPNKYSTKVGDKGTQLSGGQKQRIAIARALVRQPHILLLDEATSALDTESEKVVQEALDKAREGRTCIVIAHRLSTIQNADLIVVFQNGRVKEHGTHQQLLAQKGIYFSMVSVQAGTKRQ

[7] = blockers of polyQ-driven CASP3 activation – cell-based (AID 1583); conditions: polyglutamine-induced caspase-3 activation, cell assay; stronger effect = higher value;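 tested at 10 µM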
[8] = yeast 75Q aggregation reduction – 75Q-TubU reporter (AID 1593); conditions: Yeast 75Q polyglutamine aggregation reporter
[9] = restoration of touch response, mutant HTT neurons – whole organism, C. elegans mechanosensory neurons, N-terminal huntingtin (AID 1599); conditions: C. elegans polyQ-huntingtin mechanosensory neurons, stronger effect = higher value
[10] = blockers of cytochrome c efflux from mitochondria – biochemical, purified mitochondria (AID 1603); conditions: stronger effect = lower value;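 further: mouse liver mitochondria challenged with calcium chloride; signal normalized to the plate average as 100%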
[11] = polyglutamine aggregate formation blockers (AID 1604); conditions: polyglutamine-induced protein aggregation inhibition assay; stronger effect = higher value; tested at 2.5 µM
[12] = glutamate transport activators, MN-1 cells, MN-1 cell line (AID 1612); conditions: MN-1 motor neuron cells, stronger effect = higher value;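 further: tested at 1 µM final; 0% = mean of DMSO vehicle wells on each plate; positive means more glutamate uptake than control and negative means less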
[13] = GFP-Q80 aggregate reduction, neuronal-like cells, cell-based, NGF-treated PC12, GFPQ80 (AID 1614); conditions: PC12 NGF-treated GFP-polyQ80 inclusion reduction;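 further: lower means fewer inclusions and 0 means no inclusions at all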
[14] = 75Q-TubH aggregate inhibition, S. cerevisiae, yeast (AID 1616); conditions: S. cerevisiae 75Q-TubH polyglutamine aggregation suppression; stronger effect = higher value
[15] = molecular target: NAD(+) hydrolase SARM1 (Homo sapiens) (UniProt Q6SZW1); assay: blocking NAD cleavage by SARM1 SAM-TIR – cell lysate, NAD-Glo luminescence (AID 1508614;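 active means compound whose remaining NAD level is above about 45 nM, limit read from the data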); conditions: SAM-TIR HEK293T lysate NADase, at 1 µM, stronger effect = higher value
NAD(+) hydrolase SARM1 (Homo sapiens), sequence (Q6SZW1 whole entry, looked up): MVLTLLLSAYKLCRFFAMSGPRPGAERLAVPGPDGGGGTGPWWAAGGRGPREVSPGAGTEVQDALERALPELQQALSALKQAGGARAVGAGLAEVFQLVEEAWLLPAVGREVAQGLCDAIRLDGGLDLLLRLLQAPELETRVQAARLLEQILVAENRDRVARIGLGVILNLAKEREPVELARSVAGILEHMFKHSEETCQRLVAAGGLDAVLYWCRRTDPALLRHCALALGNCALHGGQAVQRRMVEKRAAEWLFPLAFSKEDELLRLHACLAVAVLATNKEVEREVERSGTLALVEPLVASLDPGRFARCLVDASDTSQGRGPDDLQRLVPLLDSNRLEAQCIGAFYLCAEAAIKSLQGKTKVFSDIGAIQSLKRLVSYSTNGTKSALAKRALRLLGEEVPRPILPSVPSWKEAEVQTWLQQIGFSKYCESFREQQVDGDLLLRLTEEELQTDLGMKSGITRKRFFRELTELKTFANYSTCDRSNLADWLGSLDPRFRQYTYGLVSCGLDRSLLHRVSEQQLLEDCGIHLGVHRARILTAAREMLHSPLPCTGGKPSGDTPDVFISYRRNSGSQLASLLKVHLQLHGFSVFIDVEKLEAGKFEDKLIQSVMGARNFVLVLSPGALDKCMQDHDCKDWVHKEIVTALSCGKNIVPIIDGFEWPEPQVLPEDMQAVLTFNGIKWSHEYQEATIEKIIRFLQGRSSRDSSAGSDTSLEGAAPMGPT

[16] = blockers of MitoPT in mitochondria (AID 1580; call rule not given here); conditions: isolated mitochondria, permeability transition inhibition
[17] = rescue of PC12 cells from polyQ htt toxicity – LDH release (AID 1610); conditions: PC12 mutant huntingtin toxicity, final LDH at 4 uM, stronger effect = lower value
[18] = stronger effect = lower value, cell number ratio, induced over uninduced
[19] = measured here: relative caspase fold change +Dox/-Dox
[20] = measured here: total cells with miR-34 induction, stronger effect = lower value
[21] = measured here: total cells without miR-34 induction
[22] = MELAS cybrid survival, CellTiter-Glo 48 h, stronger effect = higher value
[23] = Rieske KO mouse fibroblast survival, CellTiter-Glo 72 h

CCC1C=CC=CCC(C)C(O)C(C)C(=O)C(C)C(O)C(C)C(=O)C(C)C(O)C(C)C=CC(=O)OC2C(C)C(CC1)O[C@@]1(CCC(C)C(CC(C)O)O1)C2C (stereo partly specified)
fold change [1, 18]: 1.03 (inactive)
fold change [1, 19]: 1.64
cell count [1, 20]: 7130
cell count [1, 21]: 6920
z-score [2]: -0.03 (inactive)

CCCCCC[C@H]1C(=O)O[C@H](C)C(NC(=O)c2cccc(NC=O)c2O)C(=O)O[C@@H](C)[C@@H]1OC(=O)CC(C)C (stereo partly specified)
survival [3]: 38.8 (inactive)
parasite load remaining [4]: 0.52% (inactive) and 0.28% (active)
viability [4]: 30.3% and 71%
fold change ([1]; stronger effect = lower value): 1.21 (inactive)
fold change [1, 19]: 0.771
cell count [1, 20]: 3300
cell count [1, 21]: 2720
z-score [5, 22]: 0.402 (inactive)
z-score [5, 23]: 0.0989

CCOC(=O)c1cncn1[C@@H](C)c1ccccc1
parasite load remaining [4]: 94.8% (inactive)
viability [4]: 128%
fold change ([1]; stronger effect = lower value): 0.937 (inactive)
fold change [1, 19]: 0.906
cell count [1, 20]: 8390
cell count [1, 21]: 8960
z-score [5, 22]: -0.428 (inactive)
z-score [5, 23]: -0.415

CN1C[C@H](CO)C=C2c3cccc4[nH]cc(c34)C[C@H]21
fluorescence slope change [6]: 116% (active)
inhibition [7]: 16.6%
score [8]: 1.69
rescue above control [9]: 7.23
cytochrome c release ratio [10]: 1.6
inhibition of aggregation [11]: 44.9%
glutamate uptake change [12]: -16.1%
inclusion score [13]: 2
aggregation suppression score [14]: 1.67
survival [3]: 7.67 (inactive)
parasite load remaining [4]: 67.2% (inactive) and 71.4% (inactive)
viability [4]: 100% and 77.2%
fold change ([1]; stronger effect = lower value): 0.809 (inactive)
fold change [1, 19]: 1.6
cell count [1, 20]: 8450
cell count [1, 21]: 10400

CN1CC[C@@]2(C)c3cc(O)ccc3N(C)[C@H]12
parasite load remaining [4]: 82.4% (inactive)
viability [4]: 73.5%
fold change [1, 18]: 0.908 (inactive)
fold change [1, 19]: 0.758
cell count [1, 20]: 8570
cell count [1, 21]: 9440
z-score [5, 22]: 0.308 (inactive)
z-score [5, 23]: 1.44

CCC(C)(C)O
fold change ([1]; stronger effect = lower value): 0.953 (inactive)
fold change [1, 19]: 0.901
cell count [1, 20]: 9020
cell count [1, 21]: 9470
remaining NAD [15]: 10 nM (inactive)

CC[C@]1(O)CCC2C3CCC4=CCCCC4C3CC[C@@]21C (stereo partly specified)
fold change ([1]; stronger effect = lower value): 1.01 (inactive)
fold change [1, 19]: 1.28
cell count [1, 20]: 5670
cell count [1, 21]: 5590
z-score [2]: -0.425 (inactive)

Oc1ccc2c3c1OC1C(O)CC[C@@]4(O)C(C2)N(CC2CCC2)CC[C@]314 (stereo partly specified)
fold change ([1]; stronger effect = lower value): 0.877 (inactive)
fold change [1, 19]: 1.82
cell count [1, 20]: 8530
cell count [1, 21]: 9720
z-score [2]: 0.8 (inactive)

C[C@]12CCC(=O)CC1CCC1C2CC[C@@]2(C)C1CC[C@]2(C)O (stereo partly specified)
fold change ([1]; stronger effect = lower value): 0.938 (inactive)
fold change [1, 19]: 1.8
cell count [1, 20]: 9370
cell count [1, 21]: 9990
z-score [2]: -0.195 (inactive)

CNc1ccc2oc(C[C@@H]3OC4(CC[C@@H]3C)O[C@H](C(C)C(=O)c3ccc[nH]3)[C@H](C)C[C@H]4C)nc2c1C(=O)O (stereo partly specified)
EC50 [16]: 1000 nM (active)
inhibition [7]: 86.4%
score [8]: -0.79
cytochrome c release ratio [10]: 0.48
inhibition of aggregation [11]: 51.9%
normalised LDH release [17]: 1.68
glutamate uptake change [12]: -78%
aggregation suppression score [14]: -0.166
fold change ([1]; stronger effect = lower value): 1.33 (inactive)
fold change [1, 19]: 0.886
cell count [1, 20]: 885
cell count [1, 21]: 666

CN[C@@H]1[C@@H](O)[C@@H](O[C@@H]2[C@@H](O)[C@H](O[C@H]3O[C@H]([C@@H](C)NC)CC[C@H]3N)[C@@H](N)C[C@H]2N)OC[C@]1(C)O
parasite load remaining [4]: 20.1% (inactive)
viability [4]: 64.5%
fold change ([1]; stronger effect = lower value): 0.872 (inactive)
fold change [1, 19]: 1.03
cell count [1, 20]: 10000
cell count [1, 21]: 11500
z-score [5, 22]: 0.508 (inactive)
z-score [5, 23]: 0.179

Oc1cc2c(cc1O)C1c3ccccc3CNC1CC2 (stereo unspecified)
fold change [1, 18]: 0.881 (inactive)
fold change [1, 19]: 2.62
cell count [1, 20]: 9630
cell count [1, 21]: 10900
z-score [2]: -1.86 (inactive)

C(#CCN1CCCC1)CN1CCCC1
fluorescence slope change [6]: 19.7% (inactive)
survival [3]: 6.42 (inactive)
parasite load remaining [4]: 82.8% (inactive) and 98.5% (inactive)
viability [4]: 112% and 92.6%
fold change [1, 18]: 0.85 (inactive)
fold change [1, 19]: 1.28
cell count [1, 20]: 8550
cell count [1, 21]: 10100
z-score [5, 22]: 0.0358 (inactive)
z-score [5, 23]: -0.183

C[C@]12CC[C@@H](O)C[C@@H]1CC[C@@H]1[C@@H]2CC[C@]2(C)C(=O)CC[C@@H]12
survival [3]: 13.1 (inactive)
parasite load remaining [4]: 90.4% (inactive) and 71.8% (inactive)
viability [4]: 90.3% and 79.5%
fold change ([1]; stronger effect = lower value): 0.869 (inactive)
fold change [1, 19]: 1.48
cell count [1, 20]: 8170
cell count [1, 21]: 9410
z-score [5, 22]: 0.119 (inactive)
z-score [5, 23]: -0.286

C[N+]1([O-])[C@@H]2CC(OC(=O)[C@H](CO)c3ccccc3)C[C@H]1[C@@H]1O[C@@H]12 (stereo partly specified)
fluorescence slope change [6]: 76.2% (active)
survival [3]: 10.4 (inactive)
parasite load remaining [4]: 3.97% (inactive) and 96.4% (inactive)
viability [4]: 30.6% and 90.4%
fold change [1, 18]: 0.882 (inactive)
fold change [1, 19]: 1.03
cell count [1, 20]: 8380
cell count [1, 21]: 9510
z-score [5, 22]: -1.22 (inactive)
z-score [5, 23]: -0.531

C[N+]1(C)C2CC[C@H]1CC(OC(=O)C(CO)c1ccccc1)C2 (stereo partly specified)
parasite load remaining [4]: 93.5% (inactive)
viability [4]: 105%
fold change [1, 18]: 0.955 (inactive)
fold change [1, 19]: 1.32
cell count [1, 20]: 8910
cell count [1, 21]: 9340
z-score [5, 22]: 0.0273 (inactive)
z-score [5, 23]: -0.854

C#CC(C)(O)CC (stereo unspecified)
fold change ([1]; stronger effect = lower value): 0.85 (inactive)
fold change [1, 19]: 1.03
cell count [1, 20]: 8040
cell count [1, 21]: 9450
remaining NAD [15]: 10 nM (inactive)

C[C@]12Cc3cn[nH]c3CC1CCC1C2CC[C@@]2(C)C1CC[C@]2(C)O (stereo partly specified)
fold change ([1]; stronger effect = lower value): 0.922 (inactive)
fold change [1, 19]: 1.42
cell count [1, 20]: 8110
cell count [1, 21]: 8800
z-score [2]: -0.42 (inactive)

CN1[C@@H]2CC[C@H]1CC(OC(=O)C1C=Nc3ccccc31)C2 (stereo partly specified)
parasite load remaining [4]: 130% (inactive)
viability [4]: 98.7%
fold change [1, 18]: 0.853 (inactive) and 0.904 (inactive)
fold change [1, 19]: 1.46 and 2.72
cell count [1, 20]: 8760 and 8980
cell count [1, 21]: 10300 and 9930
z-score [5, 22]: 2.22 (active) and 0.522 (inactive)
z-score [5, 23]: -0.387 and 0.113
